In all, about 1,600 compounds were measured (“plate-normalized OD600 growth (mean of duplicates)”: median about 0.31, lowest 2% from about 0.23 on). This excerpt belongs to a sample that is enriched for the lowest values.
System: Escherichia coli BW25113
Test: plate-normalized OD600 growth (mean of duplicates) (OD600 (normalized)); higher = more growth (less inhibition)
Details: 10 µM
Protocol: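 E. coli BW25113 in LB (100 µl, 96-well, no shaking) was exposed to 10 µM of each compound (here the ChemBridge subset of a ~30,000-member library) and grown at 37°C for 24 h or 15°C for 48 h, in duplicate. Growth was read as OD600 and the duplicate ODs were normalized across screening plates to correct plate-to-plate variation.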

SMILES | plate-normalized OD600 growth (temperature: 15°C, 48 h) | plate-normalized OD600 growth (temperature: 37°C, 24 h)
Cc1cc(C)n(C(=O)c2ccc(Cl)cc2)n1 | 0.256 | 0.636
O=C(COc1ccc(Cl)cc1Cl)Nc1ccc(C(=O)O)cc1 | 0.261 | 0.618
CC(Nc1cc(=O)n(C)c(=O)[nH]1)c1ccccc1 (centres undefined) | 0.254 | 0.611
CN1CCCC1CCNC1CC2CCC1C2 (centres undefined) | 0.299 | 0.637
Cn1c2ccccc2c2nc3ccc([N+](=O)[O-])cc3cc21 | 0.249 | 0.639
CCOc1ccc(-c2ncnn2-c2ccc([N+](=O)[O-])cc2)cc1 | 0.222 | 0.625
O=C(Nc1ccc(Oc2ccc(NC(=O)c3cccnc3)cc2)cc1)c1cccnc1 | 0.27 | 0.629
N#Cc1c(N)nc2c(c1-c1ccco1)CCCCCC2 | 0.249 | 0.615
CC1(C)CC(=O)C2=C(C1)Nc1ccccc1NC2c1cc2c(cc1[N+](=O)[O-])OCO2 (centres undefined) | 0.225 | 0.606
Cc1nc(C)c(-c2cc(C)c3c(C)nc(C)nc3n2)c(N)n1 | 0.252 | 0.617
CCOc1ccccc1N1CCN(C(=O)c2ccccc2C)CC1 | 0.287 | 0.646
COc1ccc(-c2csc(N)n2)cc1Br | 0.26 | 0.647
NS(=O)(=O)c1ccc(-c2ccc(C=O)o2)cc1 | 0.227 | 0.612
O=C(c1cccnc1)N1CCN(C(=O)c2ccco2)CC1 | 0.24 | 0.631
Cc1ccc(S(=O)(=O)N(CC(=O)O)c2cccc(Cl)c2)cc1 | 0.268 | 0.636
CN1CCN(C(=O)CC(c2ccccc2)c2ccccc2)CC1 | 0.253 | 0.62
COc1ccc(S(=O)(=O)N2CCN(Cc3cccc(F)c3)CC2)cc1 | 0.245 | 0.614
CCOc1ccc(Br)cc1/C=C(\C#N)c1nc2ccccc2[nH]1 | 0.255 | 0.657
CCn1c(C)c(C=O)c2cc([N+](=O)[O-])ccc21 | 0.223 | 0.608
c1cc2cn[nH]c2cc1NC1CCCCCC1 | 0.233 | 0.604
O=S(=O)(c1ccc(Cl)c(Cl)c1)N1CCCCC1 | 0.252 | 0.619
CCc1ccc(-c2csc(Nc3cccc(OC)c3)n2)cc1 | 0.222 | 0.604
CCOc1ccc(NC(=O)CC2Nc3ccccc3NC2=O)cc1 (centres undefined) | 0.273 | 0.648

SMILES | plate-normalized OD600 growth (temperature: 15°C, 48 h) | plate-normalized OD600 growth (temperature: 37°C, 24 h)
O=C(O)c1ccc(NS(=O)(=O)c2cccc(C(=O)Nc3ccccc3)c2)cc1 | 0.245 | 0.603
Cc1n[nH]c(C)c1CCCCOc1ccc(Br)cc1 | 0.216 | 0.601
COc1ccc(Cl)cc1NC(=O)c1ccccc1Br | 0.222 | 0.627
CCCN(CCO)Cc1ccccc1F | 0.235 | 0.589
Cc1cccc(N2C(=O)CC(N3CCN(Cc4ccccc4)CC3)C2=O)c1 (centres undefined) | 0.254 | 0.616
Cc1cccc(-c2nc(-c3cccnc3)no2)c1 | 0.244 | 0.605
Nc1ccc(Cl)cc1SCC(=O)O | 0.242 | 0.599
Cc1ccc(CN(C)CCc2ccccn2)cc1 | 0.272 | 0.619
O=C1CCCc2occ(-c3ccc([N+](=O)[O-])cc3)c21 | 0.253 | 0.634
Cc1ccc(-c2csc(Nc3ccc(F)cc3)n2)cc1C | 0.218 | 0.604
O=C(Nc1ccc(F)cc1F)c1cccc(Br)c1 | 0.259 | 0.605
Cc1ccc(NC(=O)[C@@H]2C3C=CC(C3)[C@@H]2C(=O)O)c(C)c1 (some centres undefined) | 0.247 | 0.648
CCN(CC)CCCOc1ccc([N+](=O)[O-])cc1 | 0.246 | 0.624
O=C(/C=C/c1ccc(-c2cc(Cl)ccc2Cl)o1)c1ccco1 | 0.25 | 0.612
CC1CCC2(CC1)C(C#N)C(=O)NC(=O)C2C#N (centres undefined) | 0.244 | 0.615
CN1CCCN(CC2CC3C=CC2C3)CC1 (centres undefined) | 0.225 | 0.656
CC1(C)CC(=O)c2c(CC3CC(=O)NC(=O)C3)noc2C1 | 0.222 | 0.614
COc1cccc(NC(=O)c2cccc(I)c2)c1 | 0.244 | 0.596
Cc1nn(-c2ccccc2)c(N2CCCCC2)c1C=O | 0.266 | 0.62
O=C(c1ccc(Br)o1)N1CCN(c2ccc([N+](=O)[O-])cc2)CC1 | 0.262 | 0.622
CC(C)(C)C(=O)ON1C(=O)c2ccccc2C1=O | 0.25 | 0.616
NS(=O)(=O)c1ccc(NC(=O)c2ccccc2Cl)cc1 | 0.24 | 0.604
CCN(CC)CCCOc1ccc(C)cc1 | 0.255 | 0.632

SMILES | plate-normalized OD600 growth (temperature: 15°C, 48 h) | plate-normalized OD600 growth (temperature: 37°C, 24 h)
CN1CCCN(Cc2cccc([N+](=O)[O-])c2)CC1 | 0.22 | 0.627
O=C(CC1Nc2ccccc2NC1=O)Nc1ccc(Cl)cc1 (centres undefined) | 0.215 | 0.6
Cc1cc(NO)nc(-c2ccc(Br)cc2)n1 | 0.221 | 0.622
COc1ccccc1NS(=O)(=O)c1ccc(C(C)(C)C)cc1 | 0.254 | 0.618
Cc1ccc2nc(/C(C#N)=C\c3ccco3)[nH]c2c1 | 0.242 | 0.599
CC(=O)Nc1ccc2oc(-c3cccc(I)c3)nc2c1 | 0.235 | 0.614
COc1ccc(OC)c(Nc2nc(C)c(C(C)=O)s2)c1 | 0.272 | 0.646
Cc1ccsc1CN1CCN(c2ccc([N+](=O)[O-])cc2)CC1 | 0.256 | 0.634
Cc1c(C(=O)NC2CCCC2)cccc1[N+](=O)[O-] | 0.252 | 0.636
CC(=O)c1c(C)[nH]n(-c2ccccc2)c1=O | 0.252 | 0.618
CCSc1sc(SC#N)cc1SC#N | 0.207 | 0.614
CCSc1sc(CC)cc1C(N)=O | 0.239 | 0.621
CCN(CC)CCN(C)Cc1cccc([N+](=O)[O-])c1 | 0.245 | 0.601
COc1ccc(NC(=O)c2ccccc2Br)c(OC)c1 | 0.258 | 0.615
Cc1ccc(C2C(C#N)=C(N)Oc3n[nH]c(C)c32)s1 (centres undefined) | 0.246 | 0.658
Cc1ccc(OCCCNC(C)(C)C)cc1 | 0.244 | 0.608
Cc1nnc(Sc2ccc(C=O)o2)s1 | 0.227 | 0.604
O=C(NCC1CCCO1)c1ccc2c(c1)OCO2 (centres undefined) | 0.243 | 0.615
COc1ccc(N(C(=O)c2ccc(F)cc2)C2=CC3CCC(C2)N3C)cc1 (centres undefined) | 0.247 | 0.619
Cc1cc(C)n(-c2nc(-c3ccc(F)cc3)cs2)n1 | 0.254 | 0.625
O=C(c1sc2ccccc2c1Cl)N1CCN(CCN2C(=O)C3C4C=CC(C4)C3C2=O)CC1 (centres undefined) | 0.243 | 0.611
COc1ccc(N2C(=O)CC(N3CCN(c4ccc(F)cc4)CC3)C2=O)cc1 (centres undefined) | 0.24 | 0.59
c1ccc(OCCCCN2CCCCC2)cc1 | 0.241 | 0.621

SMILES | plate-normalized OD600 growth (temperature: 15°C, 48 h) | plate-normalized OD600 growth (temperature: 37°C, 24 h)
CCOc1ccc(C(=O)Nc2ccc(S(=O)(=O)Nc3nccs3)cc2)cc1 | 0.241 | 0.613
Fc1ccccc1OCCSc1ncnc2nc[nH]c12 | 0.258 | 0.613
CCCc1noc2c1C(=O)CC(C)(C)C2 | 0.261 | 0.622
COc1ccccc1N1C(=O)CC(N2CCN(c3ccc([N+](=O)[O-])cc3)CC2)C1=O (centres undefined) | 0.282 | 0.637
CCOc1cc(/C=C(\C#N)c2nc(-c3ccc(OC)cc3)cs2)ccc1O | 0.262 | 0.615
N#CSc1cnc(NC2CCCCC2)s1 | 0.254 | 0.611
CCN(CC)CCN(C)C/C=C/c1ccccc1 | 0.208 | 0.608
CCOc1ccc(Nc2nc(-c3ccc(CC(C)C)cc3)cs2)cc1 | 0.223 | 0.624
Nc1nc(-c2ccco2)nc(-c2ccco2)n1 | 0.272 | 0.646
[O-][n+]1onc2c(-c3ccccc3)nnc(-c3ccccc3)c21 | 0.254 | 0.616
CN1CCC(NCc2ccccc2F)CC1 | 0.212 | 0.645
Brc1ccc(CN2CCN(Cc3ccc4c(c3)OCO4)CC2)s1 | 0.262 | 0.639
Cc1ccc(-c2nc3ccccc3[nH]2)cc1N | 0.222 | 0.616
O=Cc1ccc(-c2ccc(Cl)c(C(=O)O)c2)o1 | 0.268 | 0.622
Cc1ccc(S(=O)(=O)CCSc2cccc(C(=O)Nc3ccccc3)c2)cc1 | 0.243 | 0.633
CC1(C)CC(=O)C2=C(C1)Nc1ccccc1NC2c1ccc(Br)cc1 (centres undefined) | 0.275 | 0.627
COc1ccc(NCc2ccc(Cl)cc2Cl)cc1OC | 0.22 | 0.625
O=C(c1ccc([N+](=O)[O-])o1)N1CCN(c2cccc(Cl)c2)CC1 | 0.212 | 0.611
NNC(=O)c1cc(-c2ccc([N+](=O)[O-])cc2)nc2ccccc12 | 0.251 | 0.647
COc1cccc(NC(=O)c2ccncc2)c1 | 0.261 | 0.618
CCC1CCC(NCc2cccc(OC)c2OC)CC1 (centres undefined) | 0.253 | 0.603
COc1ccc(NC(=O)Nc2ccc(F)c(Cl)c2)cc1 | 0.283 | 0.58
COc1cccc(N2CCN(CC3CC4C=CC3C4)CC2)c1 (centres undefined) | 0.296 | 0.627

SMILES | plate-normalized OD600 growth (temperature: 15°C, 48 h) | plate-normalized OD600 growth (temperature: 37°C, 24 h)
COc1ccc(CNCCC2CCOC(C)(C)C2)cc1 (centres undefined) | 0.263 | 0.65
CC1(C)CC(n2c(NN)nc3c(c2=O)C2(CCCCC2)Cc2ccccc2-3)CCO1 (centres undefined) | 0.255 | 0.631
C1CCCC(NCCN2CCCCC2)CCC1 | 0.234 | 0.588
CSc1nc(C)c(C(C)=O)cc1C#N | 0.244 | 0.621
Cc1cc(C)c(S(=O)(=O)Nc2cc(C)on2)c(C)c1 | 0.243 | 0.612
c1ccc(CCCN2CCOCC2)cc1 | 0.251 | 0.615
N#CCCS(=O)(=O)c1ccc(Br)cc1 | 0.258 | 0.63
CN(C)/C=C/c1c(C=O)c2cc([N+](=O)[O-])ccc2n1C | 0.238 | 0.596
Cc1nc(N)sc1-c1csc(Nc2ccc(O)cc2)n1 | 0.239 | 0.621
O=C(Nc1nc(/C=C/c2ccccc2)[nH]c(=O)n1)NS(=O)(=O)c1ccccc1Cl | 0.249 | 0.587
CN(Cc1ccccc1)C1CC(=O)N(c2ccc(C(=O)O)cc2)C1=O (centres undefined) | 0.246 | 0.621
CC1CCCC(C)N1C(=O)Cc1ccccc1 (centres undefined) | 0.233 | 0.611
COc1cc2c(cc1NC(=O)C(Cl)Cl)oc1ccccc12 | 0.232 | 0.619
Cc1cc(C)n(C(=O)c2ccccc2Br)n1 | 0.226 | 0.655
O=C1c2cccc([N+](=O)[O-])c2C(=O)N1n1cnnc1 | 0.258 | 0.629
Cc1ccc(C(C)NC(=O)c2ccccc2)c(C)c1 (centres undefined) | 0.267 | 0.619
O=C(c1ccco1)N1CCN(c2ccc([N+](=O)[O-])cc2)CC1 | 0.244 | 0.617
CC(C)(C)c1ccccc1OCCCCSC#N | 0.209 | 0.619
O=[N+]([O-])c1ccc(N2CCN(Cc3ccc(Br)s3)CC2)cc1 | 0.242 | 0.58
O=C(c1ccccc1[N+](=O)[O-])N1CCN(C(c2ccccc2)c2ccccc2)CC1 | 0.259 | 0.627
